Records with an inconclusive call do not appear. Entries that show only a call come without a potency. Values without a mark were called inactive. Activity calls are given as the source filed them. Calls follow the shape of the dose curve; as a rule, active = well fitted cell-killing curve with a large enough effect; inconclusive = small, poorly fitted or top-dose-only effect, or effect the other way; inactive = flat fitted curve, though single readings scatter. Where a SMILES comes first, the peptide text is derived from it. [ ]: non-standard residue; d: D form. pGlu = O=C1CC[C@@H](C(=O)O)N1; Thz = O=C(O)[C@@H]1CSCN1
These compounds were tested on CAOV3 (assay: Primary qHTS to identify gynecologic anti-cancer compounds using libraries of approved drugs and bioactive compounds (AID 1345084; also: nearly all actives have a fitted effect of over 55% in size)). Settings: Gynecologic cancer cell panel viability, ATPlite luminescence, 48 h; series mostly up to 57.5 µM.
Source text: National Center for Advancing Translational Sciences [NCATS] Assay Overview: Chemotherapeutic drug responses vary from cancer to cancer and from patient to patient. These variations could be caused by a number of factors including patient genomic background, tumor mutations, tumor heterogeneity, and aspects of drug treatment. Chemotherapeutic drug resistance is also a common issue and can lead to ineffective treatment and patient death. Here we have profiled the cell killing effects of thousands of compounds to characterize the responses in three gynecological cancers, identify cancer-selective compounds, and understand the diversity of responses to these compounds from pan-cancer suppressors to single cell line selective compounds. In this assay, we screened a 7,914 compound drug library that included approved drug and bioactive compounds in six ovarian, three cervical, and […] placental cancer cell lines using the ATPlite assay for cell viability. […] The cervical cancer cell lines included HeLa, Ca Ski, and C-33 A. The placental cancer cell lines included JEG-3. HEK 293T cells were used as the control cell line to determine the selectivity index. ATPlite is a luminescence based assay reliant on the conversion of a luciferase substrate to light in the presence of ATP. As a cytotoxic compound will suppress growth and decrease the number of cells, the concentration of ATP will decrease, and less light signal will be detected in the well.
Assay Protocol Summary: 1,000 cells in 4 uL of media were dispensed into white, solid bottom 1536-well plates using a Multidrop Combi (Thermo Scientific). The Assay plates were incubated for 16 hours at 37 C with 5% CO2 in assay plates, followed by the addition of 23 nL of DMSO or drug dissolved in DMSO. Each compound was assayed in five concentrations (0.092, 0.46, 2.3, 11.5, and 57.5 uM), using the automated Wako 1536 Pin Tool workstation and incubated at 37 C with 5% CO2 48 hours. 4 uL of ATPlite, the ATP monitoring reagent, was then added to the each well of the assay plates using the Multidrop Combi reagent dispenser followed by incubation for 15 minutes at room temperature. The resulting luminescence was measured using the ViewLux plate reader.
With `COc1cc(/C=C/C(=O)N2CCN(CC(=O)N3CCCC3)CC2)cc(OC)c1OC` the Potency was “inactive”. In the case of `O=C(OCc1ccccc1)c1ccccc1`, the Potency was “inactive”. For `N=C(N)N`, the Potency was “inactive”. For `Cc1c(N)c(=O)n(-c2ccccc2)n1C`, the Potency was “inactive”. `CCCOC(=O)c1ccc(O)cc1` was tested, and the Potency was “inactive”. With `C/C(=N\O)c1ccc(OCC(=O)N2CCCCC2)cc1` the Potency was “inactive”. With `CC(=O)SCC(CC(=O)c1ccc(C)cc1)C(=O)O` (stereo not given) the Potency was “inactive”. `C[N+]1(C)[C@@H]2CC(OC(=O)[C@H](CO)c3ccccc3)C[C@H]1[C@@H]1O[C@@H]12` (stereo not given in full) was tested, and the Potency was “inactive”. `O=C(O)Cc1cccc(-c2cc(CCCCCCc3ccc(O[C@H]4O[C@H](CO)[C@@H](O)[C@H](O)[C@@H]4O)c(-c4cccc(CC(=O)O)c4)c3)ccc2O[C@H]2O[C@H](CO)[C@@H](O)[C@H](O)[C@@H]2O)c1` gave an activity change, negative = cytotoxicity of 12.9% [at 0.462 µM]. With `C#C[C@]1(O)CC[C@H]2[C@@H]3CCc4cc(O)ccc4[C@H]3CC[C@@]21C` the Potency was “inactive”. `COC(=O)C1=C(C)NC(C)=C(C(=O)OCC(C)=O)C1c1ccccc1[N+](=O)[O-]` (stereo not given) was tested, and the Potency was “inactive”. With `CC(C(=O)O)c1ccc2c(c1)[nH]c1ccc(Cl)cc12` (stereo not given) the Potency was “inactive”. With `CC1(C)[C@@H](O)CC[C@]2(C)[C@H]3C(=O)C=C4[C@@H]5C[C@@](C)(C(=O)O)CC[C@]5(C)CC[C@@]4(C)[C@]3(C)CC[C@@H]12` the Potency was “inactive”. In the case of `O=C(O)c1cc(O)c(O)c(O)c1`, the Potency was “inactive”. In the case of `O=Cc1ccc(O)c(O)c1O`, the Potency was “inactive”. For `CN1[C@@H]2CC[C@H]1CC(OC(c1ccccc1)c1ccccc1)C2` (stereo not given in full), the Potency was “inactive”. For `NCCO`, the Potency was “inactive”. `Cc1[nH]cnc1CN1CCc2c(c3ccccc3n2C)C1=O` was tested, and the Potency was “inactive”. For `Nc1c(CC(=O)O)cccc1C(=O)c1ccc(Br)cc1`, the Potency was “inactive”. With `O=C(O)Cc1ccc(-c2ccccc2)cc1` the Potency was “inactive”. In the case of `CC1(C)[C@@H](O[C@H]2O[C@H](C(=O)O)[C@@H](O)[C@H](O)[C@H]2O[C@@H]2O[C@H](C(=O)O)[C@@H](O)[C@H](O)[C@H]2O)CC[C@]2(C)[C@H]3C(=O)C=C4[C@@H]5C[C@@](C)(C(=O)O)CC[C@]5(C)CC[C@@]4(C)[C@]3(C)CC[C@@H]12`, the Potency was “inactive”. For `CC(C(=O)O)c1ccc(C(=O)c2ccccc2)s1` (stereo not given), the Potency was “inactive”. With `O=C(O)c1ccccc1Nc1cccc(C(F)(F)F)c1` the Potency was “inactive”. With `NS(=O)(=O)c1ccc(-n2nc(C(F)(F)F)cc2-c2ccc(Cl)cc2)cc1` the Potency was “inactive”. In the case of `CC(C(=O)O)c1ccc(C(=O)c2cccs2)cc1` (stereo not given), the Potency was “inactive”. `O=C(O)/C=C\C(=O)O` was tested, and the Potency was “inactive”. For `Nc1ccc(O)c(C(=O)O)c1`, the Potency was “inactive”. With `CC(C)(C)c1nnc(NS(=O)(=O)c2ccc(N)cc2)s1` the Potency was “inactive”. In the case of `CCCCCCCCCCCC(=O)[O][Sn]([CH2]CCC)([CH2]CCC)[O]C(=O)CCCCCCCCCCC`, the Potency was “inactive”. `COC(=O)Nc1nc2ccc(C(=O)C3CC3)cc2[nH]1` was tested, and the Potency was “inactive”. `CCCCCCCCCCCCCCCCCC(=O)O` was tested, and the Potency was “inactive”. For `O=C1CC[C@@H](C(=O)N2CSC[C@H]2C(=O)O)N1` ([pGlu]-[Thz]-OH), the Potency was “inactive”. For `CC1(C)S[C@@H]2[C@H](NC(=O)[C@H](N)c3ccccc3)C(=O)N2[C@H]1C(=O)O`, the Potency was “inactive”. In the case of `CCCC(=O)OC[C@@H](OC(=O)CCC)[C@@H](OC(=O)CCC)[C@H](Cn1c2nc(=O)[nH]c(=O)c-2nc2cc(C)c(C)cc21)OC(=O)CCC`, the Potency was “inactive”. For `Nc1ccc(C(=O)O)c(O)c1`, the Potency was “inactive”. `COc1cc(NC(C)CCCN)c2ncccc2c1` (stereo not given) was tested, and the Potency was “inactive”. With `c1ccc2sc(SN3CCOCC3)nc2c1` the Potency was “inactive”. `CCCCCCCC/C=C/C(=O)O` was tested, and the Potency was “inactive”. In the case of `CCNc1nc2c(ncn2[C@H]2C[C@H](O)[C@@H](CO)O2)c(=O)[nH]1`, the Potency was “inactive”. For `S=c1[nH]c2ccccc2s1`, the Potency was “inactive”.
